Reference: the supplement of paper PMC4466140

Assays:
Test in all cases: SPOT peptide array binding signal intensity (averaged, normalized) (arbitrary units (background-subtracted, floor 0; scale differs between SH3 domains)); higher = stronger binding of the SH3 domain to the peptide
CaNbp2 = target: CaNbp2
Method in brief: (§1)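 Peptides were synthetic 15-mers on cellulose membranes, with every cysteine replaced by serine. They were incubated overnight at 4°C with GST-SH3 domains from four yeast species at 10 μg/ml in TBS-based blocking buffer. Binding signal, the replicate-averaged normalized and background-subtracted spot intensity, is in arbitrary units that differ between domains.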

CaRvs167 = target: CaRvs167
Method in brief: as §1

CaRvs167-3 = target: CaRvs167-3
Method in brief: as §1

CaSho1 = target: CaSho1
Method in brief: as §1

CaSla1-D1-D2 = target: CaSla1-D1-D2
Method in brief: as §1

CaSla1-D3 = target: CaSla1-D3
Method in brief: as §1

ScAbp1 = target: ScAbp1
Method in brief: as §1

ScBbc1 = target: ScBbc1
Method in brief: as §1

ScBem1-D1 = target: ScBem1-D1
Method in brief: as §1

ScBzz1-D1 = target: ScBzz1-D1
Method in brief: as §1

ScBzz1-D2 = target: ScBzz1-D2
Method in brief: as §1

ScCyk3 = target: ScCyk3
Method in brief: as §1

ScFus1 = target: ScFus1
Method in brief: as §1

ScHof1 = target: ScHof1
Method in brief: as §1

ScHse1 = target: ScHse1
Method in brief: as §1

ScLsb1 = target: ScLsb1
Method in brief: as §1

ScLsb2 = target: ScLsb2
Method in brief: as §1

ScLsb3 = target: ScLsb3
Method in brief: as §1

ScLsb4 = target: ScLsb4
Method in brief: as §1

ScMyo3 = target: ScMyo3
Method in brief: as §1

ScMyo5 = target: ScMyo5
Method in brief: as §1

ScNbp2 = target: ScNbp2
Method in brief: as §1

ScPex13 = target: ScPex13
Method in brief: as §1

ScRvs167 = target: ScRvs167
Method in brief: as §1

ScSho1 = target: ScSho1
Method in brief: as §1

ScSla1-D1-D2 = target: ScSla1-D1-D2
Method in brief: as §1

ScSla1-D3 = target: ScSla1-D3
Method in brief: as §1

SpAbp1-D1 = target: SpAbp1-D1
Method in brief: as §1

SpBbc1 = target: SpBbc1
Method in brief: as §1

SpBzz1-D1 = target: SpBzz1-D1
Method in brief: as §1

SpBzz1-D2 = target: SpBzz1-D2
Method in brief: as §1

SpCyk3 = target: SpCyk3
Method in brief: as §1

SpHof1 = target: SpHof1
Method in brief: as §1

SpHof1-2 = target: SpHof1-2
Method in brief: as §1

SpHof1-3 = target: SpHof1-3
Method in brief: as §1

SpHse1 = target: SpHse1
Method in brief: as §1

SpLsb1 = target: SpLsb1
Method in brief: as §1

SpLsb4 = target: SpLsb4
Method in brief: as §1

SpMyo1 = target: SpMyo1
Method in brief: as §1

SpNbp2 = target: SpNbp2
Method in brief: as §1

SpPex13 = target: SpPex13
Method in brief: as §1

SpRvs167 = target: SpRvs167
Method in brief: as §1

SpSla1-D1-D2 = target: SpSla1-D1-D2
Method in brief: as §1

SpSla1-D3 = target: SpSla1-D3
Method in brief: as §1

AgAbp1 = target: AgAbp1
Method in brief: as §1

AgBbc1 = target: AgBbc1
Method in brief: as §1

AgBem1-D1 = target: AgBem1-D1
Method in brief: as §1

AgBzz1-D1 = target: AgBzz1-D1
Method in brief: as §1

AgBzz1-D2 = target: AgBzz1-D2
Method in brief: as §1

AgCyk3 = target: AgCyk3
Method in brief: as §1

AgFus1 = target: AgFus1
Method in brief: as §1

AgHof1 = target: AgHof1
Method in brief: as §1

AgHse1 = target: AgHse1
Method in brief: as §1

AgLsb1 = target: AgLsb1
Method in brief: as §1

AgLsb4 = target: AgLsb4
Method in brief: as §1

AgMyo5 = target: AgMyo5
Method in brief: as §1

AgNbp2 = target: AgNbp2
Method in brief: as §1

AgRvs167 = target: AgRvs167
Method in brief: as §1

AgSho1 = target: AgSho1
Method in brief: as §1

AgSla1-D1-D2 = target: AgSla1-D1-D2
Method in brief: as §1

AgSla1-D3 = target: AgSla1-D3
Method in brief: as §1

CaAbp1-D1 = target: CaAbp1-D1
Method in brief: as §1

CaAbp1-D2 = target: CaAbp1-D2
Method in brief: as §1

CaBbc1 = target: CaBbc1
Method in brief: as §1

CaBem1-D1 = target: CaBem1-D1
Method in brief: as §1

CaBzz1-D1 = target: CaBzz1-D1
Method in brief: as §1

CaBzz1-D2 = target: CaBzz1-D2
Method in brief: as §1

CaCyk3 = target: CaCyk3
Method in brief: as §1

CaFus1 = target: CaFus1
Method in brief: as §1

CaHof1 = target: CaHof1
Method in brief: as §1

CaHse1 = target: CaHse1
Method in brief: as §1

CaLsb1 = target: CaLsb1
Method in brief: as §1

CaLsb4 = target: CaLsb4
Method in brief: as §1

CaMyo5 = target: CaMyo5
Method in brief: as §1

Measured: SPOT peptide array binding signal intensity

PHNPSPFFPPPDFND
118: SpMyo1
5: ScHse1 | ScNbp2 | SpAbp1-D1
7.5: CaSho1
3.33: SpRvs167
3: ScSla1-D3 | SpNbp2
40.5: CaNbp2
18: SpLsb1
1: ScLsb4 | SpBzz1-D2
69.8: SpHse1
≤ 0: CaRvs167-3 | CaSla1-D1-D2 | CaSla1-D3 | ScAbp1 | ScBem1-D1 | ScBzz1-D1 | ScCyk3 | ScFus1 | ScLsb1 | ScLsb2 | ScLsb3 | ScRvs167 | ScSho1 | ScSla1-D1-D2 | SpBbc1 | SpCyk3 | SpHof1 | SpHof1-2 | SpHof1-3 | SpLsb4 | SpPex13 | SpSla1-D1-D2 | SpSla1-D3
0.5: ScBbc1
613: ScMyo5
0.333: CaRvs167
10.5: ScBzz1-D2
920: ScMyo3
0.25: ScHof1
512: ScPex13
30: SpBzz1-D1

ISPPASPPPEFDFSK
0.5: SpHof1-2
877: SpMyo1
40: CaMyo5
22.5: AgBzz1-D2
0.333: AgRvs167
6: SpHse1
1120: ScMyo3
2.5: SpBbc1
5: AgSla1-D1-D2
3.5: ScSla1-D3
781: AgMyo5
3: SpSla1-D3
1.5: CaAbp1-D2 | CaSla1-D3
27.5: AgHse1
428: ScMyo5
1: CaHof1 | CaHse1 | SpBzz1-D2 | SpSla1-D1-D2
14.5: CaBzz1-D2
0.833: CaRvs167
4: AgFus1
≤ 0: all other assays above
